# Source: PubChem BioAssay
# Values joined by “and” are separate entries in the source; they are usually repeats but may differ in a detail not shown here. Equal values may be shown once. Records with an inconclusive call do not appear. Active and inactive are the calls of the source. Rule as the data show it, unless noted: active = inhibition above about 80%; inactive = the rest.
# Tests used:
# [1] = growth inhibition of DIPG glioma cells, dose response, cell-based, SU-DIPG-XVII, MIPE5.0, CellTiter-Glo, qHTS (AID 1347060; cut-off not given, nearly all actives have AC50 up to about 26 µM;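 also: cells exposed to compound for 48 hours before viability readout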); conditions: SU-DIPG-XVII viability, CellTiter-Glo ATP luminescence
# [2] = growth inhibition of DIPG glioma cells, dose response, cell-based, SU-DIPG-IV, MIPE4.0, CellTiter-Glo, qHTS (AID 1347063; cut-off not given, nearly all actives have AC50 up to about 30 µM;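 also: compound exposure lasted 48 hours before the viability readout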); conditions: SU-DIPG-IV viability, CellTiter-Glo ATP luminescence
# [3] = growth inhibition of DIPG glioma cells, dose response, cell-based, SU-DIPG-XIII, MIPE5.0, CellTiter-Glo, qHTS (AID 1347064; cut-off not given, nearly all actives have AC50 up to about 23 µM;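 also: cells exposed to compound for 48 hours before the viability read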); conditions: SU-DIPG-XIII viability, CellTiter-Glo ATP luminescence
# [4] = viability loss in pontine glioma line – cell-based, SU-DIPG-XXV, MIPE5.0, CellTiter-Glo, qHTS, dose response (AID 1347065; cut-off not given, nearly all actives have AC50 up to about 26 µM;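 also: cells exposed to compound for 48 hours before ATP readout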); conditions: CellTiter-Glo ATP luminescence
# [5] = SU-DIPG-XXV glioma cell viability, MIPE5.0 library, qHTS (AID 1347068; cut-off not given, nearly all actives have IC50 up to about 30 µM;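 also: cells exposed to compound for 48 hours before viability readout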)
# [6] = SU-DIPG-VI glioma cell viability, MIPE4.0 library, CellTiter-Glo luminescence, qHTS (AID 1347066; cut-off not given, nearly all actives have AC50 up to about 30 µM;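 also: cells exposed to compound for 48 hours before readout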); conditions: CellTiter-Glo ATP luminescence
# [7] = JHH-DIPG-1 glioma cell viability, MIPE5.0 library, CellTiter-Glo luminescence, qHTS (AID 1347067; cut-off not given, nearly all actives have AC50 up to about 26 µM;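 also: cells exposed to compound for 48 hours before readout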); conditions: JHH-DIPG-1 glioma viability, CellTiter-Glo ATP luminescence
# [8] = sensitizers of A549 cells to miR-34 induction, primary screen, imaging, A549 dox-inducible miR-34, nuclei and caspase counts (AID 1347080;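 active = compounds whose cell count with miR-34 switched on is under 0.7 times the count with it off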); conditions: A549 miR-34 inducible, Hoechst nuclei count, 48 h
# [9] = survival rescue of mitochondrial mutant cells in low glucose, primary screen, MELAS cybrids, Rieske KO mouse fibroblasts, CellTiter-Glo (AID 1508586;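 active = mean z-score across replicates of 1.96 or higher in either the MELAS or the Rieske mutant cell line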;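 also: z relative to plate mean and SD of compound and empty wells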)
# [10] = LFS_MB_P medulloblastoma growth inhibition, cell-based, chromothripsis tumors, cisplatin or BGB combos (AID 1671449); conditions: LFS_MB_P medulloblastoma cells;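 also: cells exposed for 96 hours; 0% = vehicle DMSO and 100% = killing by high DMSO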
# [11] = HDN33 neuroblastoma growth inhibition, cell-based, chromothripsis tumors, cisplatin or BGB combos (AID 1671450); conditions: HDN33 neuroblastoma cells, stronger effect = higher value;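 also: cells exposed to compound for four days; 0% = vehicle DMSO and 100% = cell killing by high DMSO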
# [12] = ICB984 medulloblastoma cell growth inhibition, synergistic combos for chromothripsis tumors, cisplatin or BGB combos (AID 1671451; call rule not given here;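 also: cells exposed for 96 hours before readout; 0% = vehicle DMSO and 100% = killing by high DMSO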); conditions: ICB984 medulloblastoma cells, drug combinations, stronger effect = higher value
# [13] = HTB85 osteosarcoma cell growth inhibition, synergistic combos for chromothripsis tumors, BGB or cisplatin IC20 combos (AID 1671453); conditions: HTB85 osteosarcoma cells, drug combinations, stronger effect = higher value;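 also: cells exposed for 96 hours before readout; 0% = vehicle DMSO and 100% = high DMSO killing control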
# [14] = MDA-MB-436 breast carcinoma cell growth inhibition, synergistic combos for chromothripsis tumors, BGB or cisplatin combos (AID 1671458; call rule not given here;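 also: cells exposed for 96 hours; 0% = vehicle DMSO and 100% = killing by high DMSO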); conditions: MDA-MB-436 breast carcinoma growth inhibition, drug combinations, stronger effect = higher value
# [15] = growth inhibition of BT084 medulloblastoma cells, cell-based, ICGC_MB145, cisplatin and BGB IC40 combos (AID 1671461); conditions: drug combinations, stronger effect = higher value;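 also: cells exposed to drugs for 96 hours; 0% = vehicle DMSO and 100% = high DMSO full killing control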
# [16] = growth inhibition of RCMB18 medulloblastoma cells, cell-based, cisplatin and BGB IC40 combos (AID 1671462); conditions: stronger effect = higher value;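 also: cells exposed to compound for four days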
# [17] = growth inhibition of CRL1545 osteosarcoma cells, cell-based, cisplatin and BGB IC20 combos (AID 1671464); conditions: stronger effect = higher value;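 also: cells exposed to compound for 96 hours before readout; 0% = vehicle DMSO and 100% = high DMSO killing control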
# [18] = measured here: with BGB IC20 combination, at 0.5 µM
# [19] = measured here: with cisplatin IC20 combination, at 0.5 µM
smiles,measurement,setting,value
CCN(CC)CCCCNc1ncc2c(n1)N(C)C(=O)N(c1c(Cl)c(OC)cc(OC)c1Cl)C2,AC50,[1],0.59 µM (active)
same,AC50,[2],18.7 µM (active)
same,AC50,[3],0.263 µM (active)
same,AC50,[4],0.372 µM (active)
same,IC50,[5],7.42 µM (active)
CC1(C)CCC2=C(O1)c1ccccc1C(=O)C2=O,AC50,[1],11.8 µM (active)
same,AC50,[2],20.9 µM (active)
same,AC50,[3],6.61 µM (active)
same,AC50,[4],9.34 µM (active)
same,AC50,[6],20.9 µM (active)
same,AC50,[7],7.42 µM (active)
same,IC50,[5],23.5 µM (active)
same,fold change,"[8]; stronger effect = lower value, cell number ratio, induced over uninduced",1.06 (inactive) and 1.01 (inactive)
same,fold change,[8]; measured here: relative caspase fold change +Dox/-Dox,0.218 and 1.14 and 0.258
same,cell count,"[8]; measured here: total cells with miR-34 induction, stronger effect = lower value",1260 and 1140 and 1760
same,cell count,[8]; measured here: total cells without miR-34 induction,1190 and 1130 and 1740
same,z-score,"[9]; MELAS cybrid survival, CellTiter-Glo 48 h, stronger effect = higher value",1.23 (inactive)
same,z-score,"[9]; Rieske KO mouse fibroblast survival, CellTiter-Glo 72 h",-4.3
same,inhibition,"[10]; at 0.5 µM, stronger effect = higher value",-7.4% (inactive) and 16.4% (inactive)
same,inhibition,"[10]; measured here: combination with BGB IC20, at 0.005 µM",-31.4% and 0.116%
same,inhibition,"[10]; measured here: combination with BGB IC40, at 0.005 µM",-87% and -10.2%
same,inhibition,"[10]; measured here: combination with BGB IC40, at 0.05 µM",-28.3% and -0.424%
same,inhibition,"[10]; measured here: combination with cisplatin, at 0.5 µM, stronger effect = higher value",51.9% and 10.9%
same,inhibition,"[10]; measured here: combination with cisplatin, at 5 µM, stronger effect = higher value",111% and 116%
same,inhibition,"[11]; BGB combo, at 5 µM",99.6% and 99%
same,inhibition,[11]; at 0.5 µM,-4.92% (inactive) and -3.55% (inactive)
same,inhibition,"[11]; cisplatin combo, at 5 µM",99% and 99.1%
same,inhibition,[11]; [18],-10.6% and -8.55%
same,inhibition,[11]; [19],4.95% and -8.23%
same,inhibition,"[11]; single agent, at 5 µM",99.5% and 99.2%
same,inhibition,"[12]; BGB IC20 combo, at 0.005 µM",-11% and 11%
same,inhibition,"[12]; BGB IC40 combo, at 0.005 µM",-16.5% and -32.8%
same,inhibition,"[12]; BGB IC40 combo, at 0.05 µM",91.3% and 98.3%
same,inhibition,[12]; at 0.5 µM,-22.3% (inactive) and -31.1% (inactive)
same,inhibition,"[12]; cisplatin combo, at 0.05 µM",91.3% and 98.3%
same,inhibition,"[12]; cisplatin combo, at 0.5 µM",-20.6% and -42.9%
same,inhibition,"[12]; cisplatin combo, at 5 µM",-38.6% and -41.8%
same,inhibition,"[12]; measured here: 5 uM single agent, at 5 µM",2.52% and -3.56%
same,inhibition,[13]; at 0.5 µM,-5.23% (inactive) and 6.87% (inactive)
same,inhibition,"[13]; measured here: with BGB IC20, at 0.5 µM",23.7% and 5.32%
same,inhibition,"[13]; measured here: with BGB IC20, at 5 µM",76.7% and 64.8%
same,inhibition,"[13]; measured here: with cisplatin IC20, at 0.5 µM",-20.9% and 1.14%
same,inhibition,"[13]; measured here: with cisplatin IC20, at 5 µM",61.5% and 60.9%
same,inhibition,"[13]; single agent, at 5 µM",70.5% and 62.3%
same,inhibition,[14]; at 0.5 µM,-2.8% (inactive) and -3.21% (inactive)
same,inhibition,"[14]; measured here: BGB combination, at 0.5 µM",3.02% and -1.78%
same,inhibition,"[14]; measured here: BGB combination, at 5 µM",81.9% and 78.2%
same,inhibition,"[14]; measured here: cisplatin combination, at 0.5 µM",-22.4% and -3.57%
same,inhibition,"[14]; measured here: cisplatin combination, at 5 µM",86.7% and 87.2%
same,inhibition,[15]; at 0.5 µM,-12.5% (inactive) and -0.136% (inactive)
same,inhibition,"[15]; cisplatin combination, at 0.5 µM",-14.9% and 2.47%
same,inhibition,"[15]; cisplatin combination, at 5 µM",78.1% and 100%
same,inhibition,"[15]; measured here: BGB IC40 combination 0.05 uM, at 0.05 µM",-20.9% and -18.5%
same,inhibition,"[15]; single agent, at 5 µM",99.5% and 99.6%
same,inhibition,[16]; at 0.5 µM,-1.45% (inactive) and 6.25% (inactive)
same,inhibition,"[16]; cisplatin combo, at 5 µM",101%
same,inhibition,"[16]; measured here: BGB IC40 combination, at 0.05 µM",-6.29% and -29%
same,inhibition,"[16]; measured here: combination with cisplatin, at 0.5 µM",-0.361% and 36.6%
same,inhibition,"[16]; single agent, at 5 µM",98.1% and 99.3%
same,inhibition,[17]; at 0.5 µM,36.2% (inactive) and 22.6% (inactive)
same,inhibition,[17]; [18],33.7% and 14.6%
same,inhibition,[17]; [19],36.4% and 26.5%
same,inhibition,"[17]; single agent, at 0.05 µM",-59.2% and -23.1%
same,inhibition,"[17]; single agent, at 5 µM",98.9% and 98.3%
